# Compound activity as filed in PubChem BioAssay.
# TPT1 inhibitor – Candida albicans TPT1 enzyme inhibitors, primary screen, biochemical, fluorescence polarization; tRNA 2'-phosphotransferase TPT1 (Candida albicans SC5314); recombinant caTPT1, FP RNA substrate dephosphorylation; inhibition, % at 5 µM; hit rate 0.81% among 300,000;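 active = inhibition above the mean of all tested compounds plus 3 SD, set per screening campaign, cut at about 24% in these data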;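 also: plate controls were DMSO alone for no effect and ferristatin control at 100 nM for full effect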
# IDE cell activ – human IDE activators in live cells, primary screen, fluorescence polarization, HEK cells, FAbeta-B substrate. FAbeta-B cleavage; 0% vehicle, 100% cell-free pure enzyme wells. hit rate 0.073% among 340,000. Insulin-degrading enzyme (Homo sapiens), P14735. activation, % at 5.96 µM;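 active = activation above the mean of all tested compounds plus 3 SD, set per screening campaign, cut at about 17% in these data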
# Myeloid diff MLP – induction of myeloid progenitor differentiation, primary screen, cell-based, flow cytometry, MLPCN library. ER-HoxA9 myeloid progenitors, lysozyme-GFP differentiation. calls only at 10 µM. hit rate 1% among 360,000. AID 624256, 2012;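 active = normalized GFP-positive differentiation at or above the plate's own cutoff, the solvent-only control mean plus 3 SD; inconclusive = no clear call, values can overlap the other calls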;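 also: cells exposed to compound for four days before flow analysis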
# CRFBP-R2 block – antagonists of CRF-BP/CRF-R2 complex, primary screen, cell-based, HEK293, calcium dye fluorescence, uHTS | CRF-induced calcium fluorescence | inhibition, % at 11.8 µM | hit rate 0.59% among 350,000;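 active = inhibition of the ligand-induced calcium signal above about 50% at the single tested concentration, limit read from the data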
# IDE cell inh – human IDE inhibitors in live cells, primary screen, fluorescence polarization, HEK cells, FAbetaB substrate; FAbetaB cleavage; inhibition, % at 5.59 µM; hit rate 0.41% among 320,000; AID 434962, 2010;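 active = percent inhibition above the average of all tested compounds plus 3 SD, set per screening campaign, cut at about 16% in these data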;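 also: IDE supplied by intact live HEK cells; FP after avidin binding of uncleaved biotin substrate so inhibition keeps polarization high; 0% = DMSO wells and 100% = 60 µM reference IDE inhibitor Ii1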
# CRFR2-BP ag – agonists of CRF-BP/CRF-R2 complex, primary screen, cell-based, HEK293, calcium dye fluorescence, uHTS | hit rate 0.46% among 350,000 | CRF-binding protein / CRF receptor 2 complex (human) | calcium dye fluorescence (FLIPR); percent of saturating CRF peptide response | activation, % at 13.2 µM | AID 588473, 2011;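 active = activation of at least 50%, plus an integration ratio under a set limit after plate pattern correction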;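 also: plate controls were neutral control wells without compound for no effect and CRF at EC100 for full effect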
# * marks the source's active call; other numbers are inactive results; i = inactive; ? = inconclusive; . = not tested or not shown; + = active, no number. Compounds with a hit are over-represented: about 2.6% of the library has one in this group of screens.
SMILES,TPT1 inhibitor,IDE cell activ,Myeloid diff MLP,CRFBP-R2 block,IDE cell inh,CRFR2-BP ag
O=C(Nc1cc(S(=O)(=O)Nc2ccccc2Cl)ccc1O)c1sc2cc(Cl)ccc2c1Cl,-2,0,+,4,4,0
Nc1nnnn1/N=C/c1cc(Cl)ccc1O,-10,-9,i,-17,9,34
O=C(NCc1ccc(F)cc1F)Nc1cnccc1C(F)(F)F,1,-1,i,8,2,-1
c1ccc(Oc2cccc(OCCCCSc3ncccn3)c2)cc1,-2,-1,i,-74,8,51*
O=[N+]([O-])c1ccc(COc2ccc(-c3[nH]ncc3-c3ccccc3)c(O)c2)cc1,-3,9,i,-42,-1,0
CC(C)Sc1nc2ccccc2n1CC(=O)NCc1ccc2c(c1)OCO2,0,7,i,8,0,-2
CCOC(=O)C1=NN(C(=O)COc2ccccc2)C(O)(c2ccc(Cl)cc2)C1 (centres undefined),4,-2,i,-20,-3,0
COc1ccc(OCc2cc(/C=N\NC(=O)c3ccccc3)ccc2OC)cc1,0,0,i,8,1,2
COc1ccc(-c2nc3scc(-c4ccc(OC)c(OC)c4)c3c(=O)o2)cc1,1,2,i,57*,7,-1
O=C(OCC(=O)N1CCCC1=O)C1COc2ccccc2O1 (centres undefined),20,3,i,12,5,-1
CCC(=O)N1CCN(c2ccnc3cc(Cl)ccc23)CC1,5,-20,i,19,4,0
COCCN(C(=O)C1CC(=O)N(Cc2ccccc2)C1)c1nc(-c2ccc([N+](=O)[O-])cc2)cs1 (centres undefined),.,2,i,5,1,0
CSCCC(NC(=O)c1cccc(C)c1)C(=O)NNC(=O)c1cccs1 (centres undefined),.,2,i,66*,-4,0
Cc1ccc(C)c(N2CCN(S(=O)(=O)c3ccc4c(c3)C(C)(C)C(=O)N4C)CC2)c1,0,0,i,127*,1,-2
Cc1ccc(NC(=O)c2cc(S(=O)(=O)N3CCCC3)c[nH]2)c(C)c1,-3,5,i,-14,0,-4
CCOC(=O)C1CCN(c2cc3c(cc2NC(=O)c2ccccc2Br)n(C)c(=O)n3C)CC1,4,3,i,-3,-1,-5
CCc1ccccc1NC(=S)N(Cc1ccc(OC)cc1)CC1CCC(C(=O)O)CC1 (centres undefined),-3,1,i,-22,3,-1
Cc1cccc(-n2c(O)c(C=Nc3ccccc3O)c3ccccc3c2=O)n1,1,-4,i,-3,8,0
COc1ccc(CC(=O)NC(=S)Nc2cccc(C)c2)cc1,1,8,+,-25,3,58*
CCOC(=O)COc1cccc2c(=O)n(CC(=O)N3CCc4ccccc43)ccc12,-1,4,i,-22,4,1
CN1CCN(C2=CC3=CC(=C(C#N)C#N)CCC3CC2)CC1 (centres undefined),.,13,+,-172,.,241*
CCOC(=O)C1C(c2ccccc2Cl)NC(=O)N(C)C1(O)C(F)(F)F (centres undefined),4,5,+,2,3,10
COc1ccc(N=C2C(=O)Nc3c(C)cccc32)cc1,5,2,i,94*,-1,-1
O=C(CC1C(=O)N(c2ccc(Cl)cc2)C(=S)N1CCc1ccncc1)Nc1ccc(F)cc1 (centres undefined),-2,-3,i,-41,1,14
CC1(C(=O)NS(=O)(=O)c2cccc(C#N)c2)CCN1C(=O)CC1CCCCC1 (centres undefined),.,.,i,.,.,.
SMILES,TPT1 inhibitor,IDE cell activ,Myeloid diff MLP,CRFBP-R2 block,IDE cell inh,CRFR2-BP ag
CCn1cc(C(=O)NC(C)C23CC4CC(CC(C4)C2)C3)cn1 (centres undefined),0,4,+,-1,1,0
O=C(NCCn1cc(SCc2ccc(F)cc2)c2ccccc21)c1ccccc1F,-1,3,+,6,1,6
CCN1CCc2c(sc(NC(=O)c3ccc(S(=O)(=O)N(C)CC4CCCO4)cc3)c2C(N)=O)C1 (centres undefined),9,5,i,-3,2,-1
COC(=O)c1ccc(S(=O)(=O)NCCSc2nnc3c4ccccc4n(C)c3n2)cc1,0,2,i,-31,8,0
O=C1c2ccccc2C(Nc2ccc(-c3nc4ccccc4[nH]3)cc2)N1Cc1ccco1 (centres undefined),-1,-13,i,-36,5,-1
Cc1cc2c(SCc3ccccc3Cl)nc(N)nc2nc1C,.,-7,+,-25,.,9
CSC1=NS(=O)(=O)c2c(C)nn(C)c2S1,-4,-34,i,-3,15,0
Cc1cc(NC(=O)Cc2ccccc2)ccc1NC(=O)c1cccs1,5,1,i,57*,8,-3
CCOC(=O)CCCCCC(=O)Nc1ccc2c(c1)C(=O)N([C@@H](C)CO)C[C@@H](C)[C@H](CN(C)S(=O)(=O)c1cccs1)OCCCC[C@H](C)O2,.,.,i,-3,.,0
COc1ccccc1Nc1nnc(Cc2ccccc2)c(=O)[nH]1,2,6,i,40,11,-1
COCCNC(=O)CSc1cc(-c2ccccc2)c2ccc(OC)cc2n1,2,-11,i,17,5,0
COc1ccc(C)cc1NCc1cccc(OC)c1OC,-6,-6,i,78*,2,-3
Cc1ccc(S(=O)(=O)N2C[C@@H](C)[C@]3(C2)[C@H](O)[C@H](OC(=O)NC2CCCC2)C[C@H]2C(=O)N(c4ccccc4)C(=O)[C@H]23)cc1,.,.,i,-3,.,-1
O=C1c2cccc3c(O)ccc(c23)C(=O)N1Cc1ccco1,.,30*,i,-216,.,252*
Cc1cc(C(=O)N2CCN(c3ccc([N+](=O)[O-])cc3)CC2)co1,-2,3,i,59*,-2,0
O=C(CN(C(=O)Cn1nnc(-c2ccccc2F)n1)c1cccc2c1CCCC2)NCc1ccccc1,-3,5,+,-8,-2,1
COCCCN1C(=O)C(CC(=O)NCCN2CCOCC2)CC(C(=O)N(C(C)C)C(C)C)=C1C (centres undefined),.,.,i,.,.,.
Cc1nc2ccccc2c2ncccc12,1,0,i,-14,0,-1
CCn1nc(-c2ccccc2)c2nc3ccccc3nc21,-10,-10,i,-188,8,160*
